In PubChem BioAssay (NCATS):
Values joined by “and” are separate entries in the source; they are usually repeats but may differ in a detail not shown here. Identical values can stand only once. Inconclusive results are not listed. Active and inactive are the calls of the source. Unless noted, the call rests on the fitted dose curve; in most records, active means well fitted curve in the direction sought with a large enough effect; inconclusive means small, poorly fitted or top-dose-only effect, or another doubt; inactive means no such curve, though single readings can be large; an effect the other way counts as inactive or inconclusive.

What was measured:
[1] = Cell Viability - BJ (AID 421; calls by dose curve;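 further: potency means the concentration at half of the fitted maximal effect; cells exposed to compound for 40 hours at 37 °C before readout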); settings: BJ fibroblast viability, qHTS
How it was run: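 Cytotoxicity as drop in intracellular ATP (CellTiter-Glo, 20 min RT) after 40 hr compound exposure of BJ fibroblasts at 37 °C. Titrations scaled between DMSO and 100 uM tamoxifen, Hill-fitted for AC50.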

[2] = Cell Viability - HepG2 (AID 433; calls by dose curve;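 further: potency means the concentration at half of the fitted maximal effect; potency for ATP loss meaning cytotoxicity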); settings: qHTS
How it was run: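 HepG2 hepatocellular carcinoma cells (1500/well) were treated with compounds for 40 h at 37 °C in complete medium; intracellular ATP was read by CellTiter-Glo luminescence. Data were normalized to DMSO and 100 uM tamoxifen, and AC50 came from Hill fits.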

[3] = Cell Viability - MRC5 (AID 434; calls by dose curve;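 further: potency means the concentration at half of the fitted maximal effect; potency reflects cytotoxicity seen as loss of intracellular ATP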); settings: MRC5 lung fibroblast viability, qHTS
How it was run: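 Decrease in intracellular ATP, quantified by luciferase light output, reflects compound toxicity toward MRC5 cells exposed for 40 hr in complete culture medium. Concentration-response curves, scaled between DMSO and 100 uM tamoxifen, gave AC50 values.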

[4] = Cell Viability - SK-N-SH (AID 435; calls by dose curve;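 further: potency means the concentration at half of the fitted maximal effect; compound exposure lasted 40 h at 37 °C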); settings: SK-N-SH neuroblastoma cell viability qHTS
How it was run: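 SK-N-SH human neuroblastoma cells (1500/well) were exposed to compounds in complete medium for 40 h at 37 °C, and intracellular ATP was then measured by CellTiter-Glo luminescence. AC50 was taken from Hill fits, normalized to DMSO and 100 uM tamoxifen.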

[5] = Cell Viability - NIH 3T3 (AID 541); settings: NIH 3T3 cell viability, qHTS; activity change, negative = cytotoxicity: at 92.2 µM (top of the series);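 further: plate controls were DMSO alone for no effect and tamoxifen positive control for full effect; nearly all actives have a fitted effect of over 25% in size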
How it was run: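 In this cytotoxicity screen, acute toxicity is scored as an ATP drop measured by CellTiter-Glo in NIH 3T3 fibroblasts following a 40 hr, 37 °C incubation with compound.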

[6] = Cell Viability - HUV-EC-C (AID 542); settings: HUV-EC-C endothelial cell viability, qHTS; series mostly up to 92.2 µM; further: on the % scale 0 is the no-effect control and ±100 the full control effect; nearly all actives have a fitted effect of over 35% in size
How it was run: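 Concentration-dependent ATP loss in HUV-EC-C cells is the measure. Exposure lasts 40 hr at 37 °C; luminescence follows CellTiter-Glo addition, and Hill fits give AC50.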

[7] = Cell Viability - H-4-II-E (AID 543); settings: H-4-II-E rat hepatoma viability; series mostly up to 92.2 µM; further: on the % scale 0 is the no-effect control and ±100 the full control effect; nearly all actives have a fitted effect of over 35% in size
How it was run: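 AC50 from Hill-modelled qHTS concentration-response curves. H-4-II-E rat hepatoma cells in complete medium, 40 hr exposure at 37 °C, viability by CellTiter-Glo ATP luminescence.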

[8] = Cell Viability - SH-SY5Y (AID 544); settings: SH-SY5Y neuroblastoma cell viability; viability change, negative = cytotoxic: at 92.2 µM (top of the series); further: nearly all actives have a fitted effect of over 55% in size
How it was run: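 Quantitative HTS in SH-SY5Y neuroblastoma cells, 40 hr treatment at 37 °C, ATP content by luciferase luminescence; AC50 from Hill fits.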

[9] = Cell Viability - Renal Proximal Tubule (AID 545); settings: renal proximal tubule cells viability; at 91.7 µM (top of the series), primary cells of rat origin unless noted; further: nearly all actives have a fitted effect of over 40% in size
How it was run: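 Primary rat renal proximal tubule cells (1000/well) were treated with compounds for 40 hr at 37 °C in complete medium. Intracellular ATP was measured by CellTiter-Glo luminescence, and AC50 values came from Hill-equation fits of concentration-response data.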

[10] = Cell Viability - Mesenchymal (AID 546); settings: mesenchymal cells viability, qHTS; series mostly up to 91.7 µM;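 further: cells exposed to compound for 40 hours before reading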
How it was run: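 In this qHTS cytotoxicity format, glomerulus-derived human mesenchymal kidney cells received compound for 40 hr, then luciferase-based ATP quantitation. Concentration-response data were fitted with the Hill equation.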

[11] = Cellular Toxicity (caspase-3) HepG2 (AID 654); settings: HepG2 caspase-3 activation, luminescence, 0% = DMSO only, 100% = tamoxifen; series mostly up to 92.2 µM;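 further: cells exposed to compound for 16 hours before reading; 0% = DMSO alone and 100% = caspase signal from 100 µM tamoxifen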
How it was run: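 Concentration-response AC50 values reflect caspase-3/7 induction in HepG2 cells after 16 hours of compound exposure, quantified by luminescence from liberated aminoluciferin and referenced to 100 uM tamoxifen as full stimulation.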

[12] = Cellular Toxicity (caspase-3) Jurkat (AID 655); settings: Jurkat caspase-3 activation, luminescence, DMSO = 0%, tamoxifen = 100%; at 92.2 µM (top of the series);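 further: cells exposed to compound for 16 h at 37 °C before reading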
How it was run: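 Jurkat cells (5000/well) in complete medium were treated with compounds for 16 hr at 37 °C, then Caspase-Glo 3/7 luminescence was read after 20 min at room temperature. Data normalized to DMSO (basal) and 100 uM tamoxifen (100%); AC50 from Hill fit.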

[13] = Cellular Toxicity (caspase-3) SHSY5Y (AID 657); settings: SH-SY5Y caspase-3 activation, DMSO zero, 10 µM staurosporine = 100%; series mostly up to 91.7 µM;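 further: cells exposed to compound for 16 hours at 37 °C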
How it was run: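 SH-SY5Y human neuroblastoma cells (1500/well) were treated with compounds for 16 h at 37 °C, then Caspase-Glo 3/7 luminescence was read after 1 h at room temperature. Data normalized to DMSO and 10 uM staurosporine; AC50 from Hill fits.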

[14] = Cellular Toxicity (caspase-3) BJ (AID 658); settings: BJ fibroblasts, luminescence, normalized: DMSO 0%, staurosporine 100%; series mostly up to 91.7 µM
How it was run: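 Plated BJ cells (1000/well) rested 5 hr, received compound for 16 hr at 37 °C, then Caspase-Glo 3/7 reagent for 1 hr at room temperature before luminescence reading.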

[15] = Cellular Toxicity (caspase-3) MRC-5 (AID 659); settings: MRC-5 cells, luminescence, normalized: DMSO 0%, 10 µM staurosporine 100%; series mostly up to 91.7 µM
How it was run: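 Apoptosis readout in MRC-5 cells: luciferase light generated after caspase 3/7 cleaves a peptide-aminoluciferin substrate, measured post 16 hr compound incubation at 37 °C.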

[16] = qHTS Assay for Identification of Small Molecule Inducers of Hypoxia Response (AID 2120; active means well fitted curve in the direction sought with a large enough effect in the signal ratio, with a control signal flat, not every such curve was filed as active; the % refers to the signal ratio; further: 0% is about no effect); settings: hypoxia response reporter cells, beta-lactamase ratio readout; series mostly up to 104 µM
How it was run: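 HRE-bla ME-180, 2500 cells/well, 0.5% dialyzed FBS medium; cpd titration, 17 h 37 degrees C; CCF4 2.5 h RT; Ex 405, Em 460/530 ratio -> %Activity, AC50.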

[17] = qHTS assay for small molecule antagonists of retinoid X receptor alpha signaling (AID 588546; active means well fitted inhibition curve with a large enough effect in the signal ratio, with a control signal flat, not every such curve was filed as active; the % refers to the signal ratio;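 further: cells stimulated with 9-cis-retinoic acid as agonist; on the % scale 0 is the no-effect control and ±100 the full control effect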); settings: HEK293T RXRa-UAS-bla, beta-lactamase ratio, antagonist mode; measured here: W530 green channel, cytotoxicity proxy
How it was run: (§1)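 Beta-lactamase reporter inhibition, read as CCF4 fluorescence ratio (ex 405, em 460/530 nm) after 2 h at RT. HEK293T UAS-bla cells, 2500/well, were stimulated with 9-cis-RA at 500 or 100 nM final alongside test compound for 18 h at 37 C.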

[18] = molecular target: Retinoic acid receptor RXR-alpha (Homo sapiens) (UniProt P19793); experiment: as above; settings: HEK293T RXRa-UAS-bla, beta-lactamase ratio, antagonist mode
Retinoic acid receptor RXR-alpha (Homo sapiens), sequence (P19793 whole entry, looked up): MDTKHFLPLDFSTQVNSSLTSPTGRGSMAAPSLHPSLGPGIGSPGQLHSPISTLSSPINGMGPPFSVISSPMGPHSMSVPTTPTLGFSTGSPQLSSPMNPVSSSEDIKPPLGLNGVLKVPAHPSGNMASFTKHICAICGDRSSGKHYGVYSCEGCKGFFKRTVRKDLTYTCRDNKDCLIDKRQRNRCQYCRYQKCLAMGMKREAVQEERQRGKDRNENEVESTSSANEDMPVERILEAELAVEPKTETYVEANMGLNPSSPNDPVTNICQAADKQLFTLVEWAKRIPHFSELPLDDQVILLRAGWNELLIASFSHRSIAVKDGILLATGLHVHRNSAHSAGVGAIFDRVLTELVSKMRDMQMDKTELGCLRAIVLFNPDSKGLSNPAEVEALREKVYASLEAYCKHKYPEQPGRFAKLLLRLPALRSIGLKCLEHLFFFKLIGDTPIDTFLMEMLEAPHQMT
How it was run: as §1

[19] = molecular target: Tumor necrosis factor (Homo sapiens) (UniProt P01375); experiment: qHTS assay to identify small molecules that stimulate Tumor Necrosis Factor-alpha (TNF-alpha) secretion (AID 651757; active means well fitted curve in the direction sought with a large enough effect in the signal ratio; the % refers to the signal ratio; further: 0% is about no effect); settings: Human cells, HTRF 665/615 ratio; series mostly up to 92.2 µM
Tumor necrosis factor (Homo sapiens), sequence (P01375 whole entry, looked up): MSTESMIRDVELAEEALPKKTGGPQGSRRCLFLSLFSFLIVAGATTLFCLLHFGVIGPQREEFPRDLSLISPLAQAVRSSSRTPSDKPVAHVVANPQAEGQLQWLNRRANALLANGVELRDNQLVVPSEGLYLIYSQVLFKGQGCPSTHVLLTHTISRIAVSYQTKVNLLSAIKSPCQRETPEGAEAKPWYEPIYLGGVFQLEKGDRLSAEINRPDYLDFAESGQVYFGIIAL
How it was run: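 Using 3000 THP-1 cells per well, compounds and controls were applied for 17 hrs at 37 C. Detection followed with two labeled anti-TNF-alpha antibodies (cryptate donor, XL665 acceptor) for 3 hr at room temperature, measured by TR-FRET.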

[20] = qHTS assay for environmental chemicals that activate the Aryl hydrocarbon Receptor (AhR) signaling pathway (AID 651777); settings: 1A2-DRE human hepatoma cells, luciferase, 24 h; activation: stronger effect = higher value; further: % of control where 0% means no effect; nearly all actives have a fitted effect of over 15% in size
How it was run: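 Induction of CYP1A2 transcription through AhR is detected by luciferase in 1A2-DRE hepatoma cells. Compounds or DMSO act for 24 hr at 37 C before a 30 min One-Glo step at room temperature.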

C[N+](C)(C)Cc1ccccc1
inactive: Potency [1] > 92 µM | Potency [2] > 92 µM | Potency [3] > 92 µM | Potency [4] > 92 µM | activity change, negative = cytotoxicity [5] -12.6% | Potency [6] | Potency [7] | Potency [8] | activity change, negative = cytotoxicity [9] 0.397% [at 91.7 µM] | outcome [10] | outcome [11] | caspase-3 activation [12] 0.448% | outcome [13] | outcome [14] | outcome [15] | outcome [16] | max response [18] 9.55% and -19% | outcome [19] | activation [20] -0.332% and -0.436%
0.533% and -1.08%: max response [17]

c1ccc(OP(Oc2ccccc2)Oc2ccccc2)cc1
inactive: Potency [1] > 92 µM | Potency [2] > 92 µM | Potency [3] > 92 µM | Potency [4] > 92 µM | activity change, negative = cytotoxicity [5] 7% | Potency [6] | Potency [7] | Potency [8] | activity change, negative = cytotoxicity [9] 1.28% | outcome [10] | outcome [11] | caspase-3 activation [12] -1.12% | outcome [13] | outcome [14] | outcome [15] | outcome [16] | max response [18] 4.67% and -4.17% | outcome [19] | activation [20] 0.234% and -1.88%
-3.76% and -10.6%: max response [17]

Cc1cccc(C#N)c1
3.52%: max response [17]
inactive: Potency [1] > 92 µM | Potency [2] > 92 µM | Potency [3] > 92 µM | Potency [4] > 92 µM | activity change, negative = cytotoxicity [5] -15.8% | Potency [6] | Potency [7] | Potency [8] | activity change, negative = cytotoxicity [9] -8.34% | outcome [10] | outcome [11] | caspase-3 activation [12] 0.831% | outcome [13] | outcome [14] | outcome [15] | outcome [16] | max response [18] 20.5% | outcome [19] | activation [20] 2.06%

O=NN(CCO)CCO
inactive: Potency [1] > 92 µM | Potency [2] > 92 µM | Potency [3] > 92 µM | Potency [4] > 92 µM | activity change, negative = cytotoxicity [5] -23.2% | Potency [6] | Potency [7] | Potency [8] | activity change, negative = cytotoxicity [9] -10.4% | outcome [10] | outcome [11] | caspase-3 activation [12] -1.33% | outcome [13] | outcome [14] | outcome [15] | outcome [16] | max response [18] 16.4% | outcome [19] | activation [20] -0.118%
-0.955%: max response [17]

CCOP(=S)(OCC)Oc1ccc([N+](=O)[O-])cc1
inactive: Potency [1] > 92 µM | Potency [2] > 92 µM | Potency [3] > 92 µM | Potency [4] > 92 µM | activity change, negative = cytotoxicity [5] -19.3% | Potency [6] | Potency [7] | Potency [8] | activity change, negative = cytotoxicity [9] -6.62% and -2.54% | outcome [10] | outcome [11] | caspase-3 activation [12] -2.23% and 0.755% | outcome [13] | outcome [14] | outcome [15] | outcome [16] | max response [18] 10.9% and -20.1% | outcome [19] | activation [20] 8.97%
14.9% and 8.35%: max response [17]

Nc1c(Cl)c(Cl)nc(C(=O)O)c1Cl
15% and 5.55% and 11.1%: max response [17]
inactive: Potency [1] > 92 µM | Potency [2] > 92 µM | Potency [3] > 92 µM | Potency [4] > 92 µM | activity change, negative = cytotoxicity [5] -10.1% | Potency [6] | Potency [7] | Potency [8] | activity change, negative = cytotoxicity [9] -10.2% | outcome [10] | outcome [11] | caspase-3 activation [12] 0.643% | outcome [13] | outcome [14] | outcome [15] | outcome [16] | max response [18] -3.97% and -1.67% and -10.4% | outcome [19] | activation [20] 6.67% and 13.8% and 2.52%

Cc1ccc([N+](=O)[O-])cc1C
inactive: Potency [1] > 92 µM | Potency [2] > 92 µM | Potency [3] > 92 µM | Potency [4] > 92 µM | activity change, negative = cytotoxicity [5] -7.46% | Potency [6] | Potency [7] | Potency [8] | activity change, negative = cytotoxicity [9] -10.6% | outcome [10] | outcome [11] | caspase-3 activation [12] -0.46% | outcome [13] | outcome [14] | outcome [15] | outcome [16] | max response [18] 17.5% and -26.4% | outcome [19] | activation [20] -0.487% and 1.08%
-4.65% and -9.04%: max response [17]
